Screening results (PubChem BioAssay)
aSyn 5UTR act: Activators via SNCA 5'UTR binding, MLPCN; alpha-synuclein 5'UTR reporter, activators screen; activity score, % (tested at 7.5 µM), hits read low; 7.1% of 300,000 active; AID 1814; in the data active = activity score below about -60%
A number is an active result; i = inactive. The list is a sample of the results.

SMILES	aSyn 5UTR act
Cc1nc(NC(=O)c2ccccc2O)sc1C	-128
CCOC(=O)C1CCCCN1C(=O)CCc1c(C)nc2cc(-c3ccccc3)nn2c1C (stereo not given)	i
CC(=O)Nc1cc(-c2ccc(F)cc2)[nH]n1	-77
O=C(Nc1ccc2oc(=O)ccc2c1)c1cc2ccccc2o1	-177
COc1ccc(-n2ncc3c(NCC4CCCO4)ncnc32)cc1 (stereo not given)	-140
C(=N\Nc1ccccn1)/c1ccc(N2CCOCC2)cc1	-182.4
COC(=O)CCC(=O)NC(=S)Nc1sc(C)c(C)c1C(N)=O	i
COc1cccc(C(=O)Oc2ccccc2/C=C\C(=O)c2cc3ccccc3o2)c1	-192
CSCCNC(=O)c1ccc(C(C)(C)C)cc1	-84
Cc1csc2ncc(C(=O)NCCc3ccccc3)c(=O)n12	-134.2
C#CCN1C(=O)S/C(=C\c2ccc(N3CCOCC3)cc2C)C1=O	-150
COc1ccc(-n2ncc3c(N4CCC(C(N)=O)CC4)ncnc32)cc1	-124
N#Cc1cc(-c2ccccc2)nn1-c1ccccc1	-68
O=C(N/N=C\c1cc(Br)ccc1O)c1ccc(S(=O)(=O)N2CCCCC2)cc1	i
O=c1cc(-c2ccco2)oc2ccc(Cl)cc12	-96
CCCCN=C1NN=C(c2cc3ccccc3o2)CS1	-106
COc1cccc(C(=O)Nc2nc3ccccc3s2)c1	-108.3
CCc1ccc(N2C(=O)Cc3c2nc(N)c(C#N)c3N)cc1	-159.9
Cc1cc(C)nc(Nc2nc3ccccc3s2)n1	-176.9
CCn1c(/C=C\c2ccccc2C)nc2ccccc2c1=O	-63
Cc1ccsc1/C=N/NC(=S)NCCc1ccccc1	-108
Cc1ccc(C)c(NC(=S)c2nc3ccccc3s2)c1	-258
COc1cc(/C=C(/C#N)c2nc3ccccc3[nH]2)ccc1OCC(=O)Nc1ccccc1C(C)C	i
Cc1ccc(NC(=O)c2ncc(Cl)c(Cl)c2Cl)cc1C	-164.1
COC(=O)c1nc(NC(=S)NC(=O)c2cccs2)sc1C	-80.5
SMILES	aSyn 5UTR act
CCN1CCN(c2ncnc3c2cnn3-c2ccccc2)CC1	-98
CCCn1c(NCc2cccc(OC)c2O)nc2ccccc21	-82
O=[N+]([O-])c1ccccc1Nc1nc(-c2cccnc2)cs1	-91
O=C(NC(=S)Nc1ccc(O)cc1)c1cncc(Br)c1	-71
O=C(NCCc1ccccc1)c1ccccc1C(=O)NCCc1ccccc1	-113
CCCCOc1ccc(N=Nc2ccc(N)nc2N)cn1	-300
COc1ccc2cc(C(=O)C3CCCN(C(=O)CCc4ccccn4)C3)ccc2c1 (stereo not given)	-93
Cc1ccc2[nH]c3c(NCCCN4CCCC4=O)ncnc3c2c1	-77.1
CCn1c(NC(=S)Nc2ccccc2)nc2ccccc21	-106
COc1ccc(-c2nnc(NC(=O)c3ccc(S(=O)(=O)N4CCCc5ccccc54)cc3)o2)cc1	i
Fc1ccccc1-c1nc(-c2ccncc2)no1	-116
CCc1ccc(NC(=O)NCCCN2CCCC2=O)cc1	-65
COc1cc(O)oc1C=Nc1ccc(Cl)cc1	-64
O=C(NC12CC3CC(CC(C3)C1)C2)c1ccc(-c2ccc(Cl)cc2)o1	-251
CC(NC(=O)Cn1ncc(Cl)c(Cl)c1=O)C12CC3CC(CC(C3)C1)C2 (stereo not given)	i
CC(C)c1ccc(NC(=S)N2CCCC2)cc1	-86
CC1(C)OC2OC(COC(=O)c3ccccc3)C3OC(C)(C)OC3C2O1 (stereo not given)	-88.7
O=[N+]([O-])c1ccc(/C=C/c2ccc3cccc([N+](=O)[O-])c3n2)cc1	-92
Cn1c(-c2ccccc2)cnc1NCc1cc(Cl)ccc1O	-66.5
COc1ccc(/C=N/Nc2snc(SC)c2C#N)cc1OC	-146
COc1cccc(NC(=O)CN(C)C(=O)CNC(=O)c2ccc(Oc3ccccc3)cc2)c1	-124
Cc1ccn2c(=O)nc(SCC(=O)c3ccccc3)nc2c1	-76
c1ccc(-n2ncc3c(NC4CCCCCC4)ncnc32)cc1	-97
Cn1c(CN2CCCCC2)nc2cc(NC(=O)c3ccccc3)ccc21	-73
Cc1ccccc1C(=O)c1cccn1CC(=O)NCc1ccccc1Cl	-100
SMILES	aSyn 5UTR act
Cc1ccc(Nc2cc(C)c3ccc(O)cc3n2)cc1C	-93.7
CCC(=NCc1ccccc1)c1c(C(F)(F)F)[nH]n(-c2nc3ccccc3s2)c1=O	-110.9
O=C(N/N=C/c1cccc(OC(=O)c2ccco2)c1)c1ccc(F)cc1	-104
Cc1cccc(NS(=O)(=O)c2ccc(NC(=O)CN(c3cc([N+](=O)[O-])ccc3C)S(C)(=O)=O)cc2)c1	i
COc1ccc(-c2csc(Nc3cccnc3)n2)cc1	-180.5
O=C(CCS(=O)(=O)c1ccccc1)N(CCCN1CCOCC1)c1nc2ccc(F)cc2s1	-132
Cc1cccc(NC(=O)/C=C/c2cccs2)n1	-108
CN(CCCC1CCCC1)C(=O)CCc1nnc(-c2ccccc2)o1	-139
CC1CCCCC1NC(=O)/C=C/c1nc2ccccc2s1 (stereo not given)	-148.5
O=C(CNC(=O)c1cccc(F)c1)N/N=C/c1ccc([N+](=O)[O-])s1	-104.5
Cc1cccc2sc(N(CCCN(C)C)C(=O)CCc3ccccc3)nc12	i
c1ccc(-c2nc(-c3ccc(-c4ccon4)s3)no2)cc1	-104
Cc1cnc(Nc2nc3ccccc3o2)nc1C(=O)Nc1cccc(C(F)(F)F)c1	-66.5
CC(C)OCCOc1ccc2oc(-c3ccco3)cc(=O)c2c1	-115.4
O=C(Nc1cccc(-c2ccc(N3CCOCC3)nn2)c1)c1ccc([N+](=O)[O-])cc1	-99
COC(=O)c1ccc(Nc2nc3ccc(C)cc3n3cnnc23)cc1	-98
Cc1ccccc1Nc1nn2c(=O)c3ccccc3nc2s1	-155
COC(=O)c1c(NC(=O)COc2ccc(Cl)cc2)sc2c1CC(C)(C)NC2(C)C	i
COc1cccc(C2=NOC(C(=O)N3CCOCC3)C2)c1 (stereo not given)	-101
COc1ccc(NC(=S)N2CCc3ccccc3C2)cc1	-82
O=C(COC(=O)c1ccc[nH]c1=O)NCCc1ccc(Cl)cc1Cl	-98
COc1ccc(C(=O)Nc2cccc(OC(=O)c3ccco3)c2)cc1	-113
COc1ccc(C(=O)CC(=O)c2ccc(OC)cc2)cc1	-70.8
COc1cccc(OCc2cc(C(=O)N3CCN(c4ccccc4OC)CC3)no2)c1	-139
CC1=NN(C(N)=S)C(=O)C1N=Nc1ccc(Cl)cc1Cl (stereo not given)	-184
SMILES	aSyn 5UTR act
COc1ccccc1-c1nc(-c2ccncc2)no1	-123
CC(C)CCNC(=O)C(=O)NC1CCCC1	-134
C#C[C@]1(O)CC[C@H]2[C@@H]3CCc4cc(OC5CCCC5)ccc4[C@H]3CC[C@@]21C	-75
CC(=O)N/C(N)=N/c1nc2cc([N+](=O)[O-])ccc2o1	-97
Cc1cccc(-c2noc(CCc3ccccc3)n2)c1	-121
COc1ccc(C(=O)/C=C/c2ccccc2)c(OC)c1	-277
O=[N+]([O-])c1cccc(-c2nnc(SCc3cccnc3)o2)c1	-61.9
O=C(Nc1nc2ccc(F)cc2s1)C1CCCO1 (stereo not given)	-145
Cc1cnc(C(=O)Nc2ccc(N3CCN(C(=O)OC(C)(C)C)CC3)cc2)cn1	-89
CC(C)(C)c1cc(Cl)c(O)c(NC(=S)NC(=O)c2cccnc2)c1	i
CCC(NC(=O)c1cc(COc2ccc(Cl)cc2OC)on1)c1ccncc1 (stereo not given)	-121
O=Cc1c(OCc2ccccc2)ccc2ccccc12	-131
Cc1ccc(-c2nn(-c3ccccc3)cc2NC(=O)CCl)cc1	-71.1
O=C(NCCc1ccc(F)cc1)c1cccs1	-139
Cc1nc(NC(=O)c2ccc(Cl)cc2)nc2cc3c(cc12)OCO3	-84
COc1ccc(-c2nc(C#N)c(NCCc3ccccc3)o2)cc1OC	-142.4
Cc1ccc(-c2cc(-c3ccccc3)nc(Cl)n2)cc1	-72.0
O=C(NCc1ccc(F)cc1)Nc1ccc(Cl)cc1	-65
CC(C)CC(=O)Nc1ccc2nn(-c3ccccc3)nc2c1	-178
